According to PubChem BioAssay AID1159580 (chemical genetic matrix, 2015):
About 2,000 (36%) of roughly 5,500 compounds were called active. Inconclusive results (about 18%) are left out. Cut-off read from the data, not from the text of the source: active = normalized growth mostly below about 0.91 (no sharp cut-off); inconclusive = no clear call, values can overlap the other calls; inactive = mostly above about 0.92. The list shows a part of the results.

Test: chemical genetic growth profiling, strain panel (AID 1159580);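 note: tested at 20 µM; growth read once vehicle control cultures reached saturation at 30 °C; 1 = growth at the plate median or of vehicle wells; lower values mean less growth of the strain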
Conditions: growth OD

Measured: normalized growth

Cc1ccc(S(=O)(=O)NC(=O)NN2CC3CCCC3C2)cc1 (stereo not drawn)
inactive: S. cerevisiae deletion strains, locus YJR043C, strain POL32, active compounds read low 0.991 | S. cerevisiae deletion strains, locus YJR066W, strain TOR1, active compounds read low 0.904 | S. cerevisiae deletion strains, locus YKL009W, strain mrt4, active compounds read low 1.02 | S. cerevisiae deletion strains, locus YKL068W, active compounds read low 1.01 | S. cerevisiae deletion strains, locus YKL085W, strain MDH1 (second series), active compounds read low 1.04 | S. cerevisiae deletion strains, locus YKL085W, strain MDH1, active compounds read low 1.04 | S. cerevisiae deletion strains, locus YKL160W, strain elf1, active compounds read low 0.98 | S. cerevisiae deletion strains, locus YKL190W, strain CNB1, active compounds read low 1.01 | S. cerevisiae deletion strains, locus YKR001C, strain vps1, active compounds read low 1.01 | S. cerevisiae deletion strains, locus YKR026C, strain gcn3, active compounds read low 0.978 | S. cerevisiae deletion strains, locus YKR091W, strain srl3, active compounds read low 0.974 | S. cerevisiae deletion strains, locus YLL001W, strain dnm1, active compounds read low 0.953 | S. cerevisiae deletion strains, locus YLL026W, active compounds read low 0.974 | S. cerevisiae deletion strains, locus YLL041C, strain sdh2, active compounds read low 0.982 | S. cerevisiae deletion strains, locus YLR027C, strain aat2, active compounds read low 0.976 | S. cerevisiae deletion strains, locus YLR039C, strain RIC1, active compounds read low 0.943 | S. cerevisiae deletion strains, locus YLR058C, strain SHM2, active compounds read low 1.01 | S. cerevisiae deletion strains, locus YLR102C, strain apc9, active compounds read low 1.01 | S. cerevisiae deletion strains, locus YLR113W, strain HOG1, active compounds read low 0.974 | S. cerevisiae deletion strains, locus YLR221C, strain rsa3, active compounds read low 0.976 | S. cerevisiae deletion strains, locus YLR258W, strain gsy2, active compounds read low 0.99 | S. cerevisiae deletion strains, locus YLR262C, strain YPT6 (second series), active compounds read low 0.927 | S. cerevisiae deletion strains, locus YLR262C, strain YPT6, active compounds read low 0.967 | S. cerevisiae deletion strains, locus YLR268W, strain sec22, active compounds read low 0.999 | S. cerevisiae deletion strains, locus YLR320W, strain mms22, active compounds read low 0.983 | S. cerevisiae deletion strains, locus YLR330W, strain CHS5, active compounds read low 1 | S. cerevisiae deletion strains, locus YLR342W, strain FKS1 (second series), active compounds read low 0.992 | S. cerevisiae deletion strains, locus YLR342W, strain FKS1, active compounds read low 0.996 | S. cerevisiae deletion strains, locus YLR357W, strain rsc2, active compounds read low 0.989 | S. cerevisiae deletion strains, locus YLR370C, strain arc18, active compounds read low 0.953 | S. cerevisiae deletion strains, locus YLR371W, strain rom2, active compounds read low 1.01 | S. cerevisiae deletion strains, locus YLR384C, strain iki3, active compounds read low 0.993 | S. cerevisiae deletion strains, locus YLR418C, strain cdc73, active compounds read low 1.02 | S. cerevisiae deletion strains, locus YML016C, strain PPZ1, active compounds read low 0.996 | S. cerevisiae deletion strains, locus YML032C, strain rad52, active compounds read low 1.01 | S. cerevisiae deletion strains, locus YML120C, strain ndi1, active compounds read low 1.01 | S. cerevisiae deletion strains, locus YML124C, strain tub3, active compounds read low 1.01 | S. cerevisiae deletion strains, locus YMR058W, strain fet3, active compounds read low 0.958 | S. cerevisiae deletion strains, locus YMR078C, strain ctf18, active compounds read low 1.02 | S. cerevisiae deletion strains, locus YMR125W, strain sto1, active compounds read low 0.966 | S. cerevisiae deletion strains, locus YMR129W, active compounds read low 0.97 | S. cerevisiae deletion strains, locus YMR205C, strain PFK2, active compounds read low 0.991 | S. cerevisiae deletion strains, locus YMR223W, strain ubp8, active compounds read low 1.03 | S. cerevisiae deletion strains, locus YMR231W, strain pep5, active compounds read low 0.989 | S. cerevisiae deletion strains, locus YMR263W, strain SAP30, active compounds read low 1.02 | S. cerevisiae deletion strains, locus YMR307W, strain GAS1, active compounds read low 1.04 | S. cerevisiae deletion strains, locus YNL067W, strain RPL9B, active compounds read low 1.03 | S. cerevisiae deletion strains, locus YNL071W, strain lat1, active compounds read low 0.974 | S. cerevisiae deletion strains, locus YNL153C, strain GIM3, active compounds read low 1 | S. cerevisiae deletion strains, locus YNL183C, strain NPR1, active compounds read low 0.92 | S. cerevisiae deletion strains, locus YNL209W, strain ssb2, active compounds read low 0.977 | S. cerevisiae deletion strains, locus YNL233W, strain BNI4, active compounds read low 1.01 | S. cerevisiae deletion strains, locus YNL248C, strain rpa49, active compounds read low 0.982 | S. cerevisiae deletion strains, locus YNL250W, strain rad50, active compounds read low 1.03 | S. cerevisiae deletion strains, locus YNL271C, strain bni1, active compounds read low 1.01 | S. cerevisiae deletion strains, locus YNL298W, strain CLA4, active compounds read low 1.04 | S. cerevisiae deletion strains, locus YNL307C, strain MCK1, active compounds read low 1.02 | S. cerevisiae deletion strains, locus YNL322C, strain KRE1 (second series), active compounds read low 0.978 | S. cerevisiae deletion strains, locus YNR049C, strain mso1, active compounds read low 0.961 | S. cerevisiae deletion strains, locus YNR052C, strain pop2, active compounds read low 1.01 | S. cerevisiae deletion strains, locus YOL012C, strain htz1 0.86 | S. cerevisiae deletion strains, locus YOL147C, strain pex11, active compounds read low 1.02 | S. cerevisiae deletion strains, locus YOR001W, strain rrp6, active compounds read low 0.99 | S. cerevisiae deletion strains, locus YOR061W, strain CKA2, active compounds read low 0.996 | S. cerevisiae deletion strains, locus YOR069W, strain VPS5, active compounds read low 1.01 | S. cerevisiae deletion strains, locus YOR070C, strain gyp1, active compounds read low 0.985 | S. cerevisiae deletion strains, locus YOR080W, strain dia2, active compounds read low 0.97 | S. cerevisiae deletion strains, locus YOR083W, strain WHI5, active compounds read low 0.982 | S. cerevisiae deletion strains, locus YOR106W, strain vam3, active compounds read low 0.968 | S. cerevisiae deletion strains, locus YOR136W, strain idh2, active compounds read low 1.01 | S. cerevisiae deletion strains, locus YOR144C, strain elg1, active compounds read low 1.01 | S. cerevisiae deletion strains, locus YOR184W, strain ser1, active compounds read low 1 | S. cerevisiae deletion strains, locus YOR231W, strain MKK1, active compounds read low 0.971 | S. cerevisiae deletion strains, locus YOR265W, strain rbl2, active compounds read low 0.967 | S. cerevisiae deletion strains, locus YOR270C, strain vph1, active compounds read low 1.03 | S. cerevisiae deletion strains, locus YOR290C, strain snf2, active compounds read low 0.939 | S. cerevisiae deletion strains, locus YOR316C, strain cot1, active compounds read low 1.01 | S. cerevisiae deletion strains, locus YPL051W, strain arl3, active compounds read low 0.959 | S. cerevisiae deletion strains, locus YPL078C, strain atp4, active compounds read low 0.978 | S. cerevisiae deletion strains, locus YPL106C, strain sse1, active compounds read low 1 | S. cerevisiae deletion strains, locus YPL240C, strain hsp82, active compounds read low 0.985 | S. cerevisiae deletion strains, locus YPL256C, strain CLN2, active compounds read low 0.965 | S. cerevisiae deletion strains, locus YPR119W, strain clb2, active compounds read low 1.01 | S. cerevisiae deletion strains, locus YPR141C, strain kar3, active compounds read low 1.03 | S. cerevisiae deletion strains, locus YPR163C, strain tif3, active compounds read low 1.02 | S. cerevisiae deletion strains, locus YPR167C, strain met16, active compounds read low 1.02 | S. cerevisiae deletion strains, strain wtn01, active compounds read low 1 | S. cerevisiae strains, strain wild type, active compounds read low 0.997
